Bioassay records (PubChem BioAssay)
PfG6PD inh – PfG6PD (Plasmodium falciparum) enzyme inhibition; actives 0.78% (n = 350,000); AID 504690; PfGluPho enzyme, NADPH resazurin-diaphorase fluorescence; inhibition, % at 20 µM;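 active = inhibition reaching at least a set limit at 20 µM in the primary screen, cut at about 59% in these data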;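 note: 0% = DMSO wells with substrate and 100% = DMSO wells lacking glucose-6-phosphate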
PHOSPHO1 inh – PHOSPHO1 (human) inhibition; actives 1.1% (n = 290,000); AID 1565; Q8TCT1; recombinant PHOSPHO1, absorbance phosphatase assay; inhibition, % at 13.3 µM; in the data active = inhibition above about 60%
Target sequence (Q8TCT1 whole entry, looked up): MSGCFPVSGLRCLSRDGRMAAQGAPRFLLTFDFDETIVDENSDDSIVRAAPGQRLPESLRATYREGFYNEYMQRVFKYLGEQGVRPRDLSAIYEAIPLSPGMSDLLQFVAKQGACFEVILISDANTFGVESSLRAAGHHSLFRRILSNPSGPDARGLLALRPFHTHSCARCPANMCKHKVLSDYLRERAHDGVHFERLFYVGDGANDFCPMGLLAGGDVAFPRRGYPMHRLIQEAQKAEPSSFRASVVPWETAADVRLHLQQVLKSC
M18AAP inhibitor – blocks P. falciparum M18 aspartyl aminopeptidase; inhibition, % at 7.35 µM; recombinant PfM18AAP, H-Glu-NHMec fluorogenic cleavage; actives 1.2% (n = 290,000);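 active = inhibition above the campaign mean inhibition over all tested compounds plus 3 SD, cut at about 28% in these data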;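 note: 0% = plate median of test compound wells and 100% = 2 mM ZnCl2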
Cardio protect – modulators protecting cardiomyocytes from myocardial damage. protection from H2O2 cell death, % at 20 µM. AID 588492. actives 0.63% (n = 360,000). H9c2 cardiomyocytes, H2O2 injury protection, ATPLite, 2 h;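 active = compounds giving at least 50% protection of heart cells from peroxide-induced death in the single-dose screen, raw or plate-pattern-corrected value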;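 note: 0% = DMSO wells with peroxide and 100% = DMSO wells without peroxide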
ALR H2O2 inh – blocks human ALR sulfhydryl oxidase activity; inhibition, % (test concentration not listed); AID 485317; P55789; actives 3.8% (n = 290,000); purified ALR, DTT oxidation, H2O2 HRP-luminol luminescence;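 active = mean replicate inhibition above about 79%, with every replicate also reaching it, limit read from the data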
Active calls of the source: *; nt = no result given. Sampled rows, rich in hits. Any-hit rate of the full collection: about 5.6%.

SMILES	PfG6PD inh	PHOSPHO1 inh	M18AAP inhibitor	Cardio protect	ALR H2O2 inh
Cc1ccc2c(CN(C)Cc3ccc(Cl)cc3)cc(=O)oc2c1	15	36	6	-3	3
COC(=O)c1c(NC(=O)/C=C/C(=O)O)sc(C)c1-c1ccc(C)c(C)c1	0	4	10	-8	nt
COc1ccc(CN(C)C(=O)/C=C/c2ccc(S(=O)(=O)N3CCCCCC3)cc2)cc1	14	nt	nt	-12	-3
CCCCCN1C=CC=C/C1=C\C=C(C#N)C#N	1	-6	5	1	99*
O=C(NCCCn1ccnc1)C(Cc1ccccc1)N1C(=O)c2ccccc2C1=O (configuration not stated)	-3	6	29*	-2	6
Cc1c(NC(=O)c2ncn[nH]2)cccc1-c1nc2ccccc2s1	-12	6	1	-12	9
COc1ccc(NC(=O)CSc2nc3ccc(Nc4nc(N5CCOCC5)nc(N5CCOCC5)n4)cc3s2)cc1	-30	12	-2	30	5
Clc1ccc(-c2nc3cnccn3c2NC2CCCC2)cc1	-10	21	13	-3	99*
CCOC(=O)N1CCN(C(=O)CSc2nnc(Cc3cccn3C)n2CCc2ccccc2)CC1	-8	62*	5	4	7
COCCn1c(N2CCN(c3ccc(OC)cc3)CC2)nc2c1c(=O)n(C)c(=O)n2C	-1	5	3	-5	42
CCCCCCn1c(C)nc2c(c1=O)c1nc3ccccc3nc1n2/N=C/c1ccco1	-6	17	3	90*	31
Cc1cc(=O)oc2cc(OCC(=O)N3CCCC3)ccc12	1	nt	nt	-1	-4
CCOC(=O)c1c(NC(=O)c2noc3c2CCCC3)sc(C)c1C	nt	92*	22	nt	nt
Oc1ccc(/C=N/Nc2ccccc2)cc1	22	-14	18	-8	59
COc1ccnc(Oc2ccc(F)cc2)c1C(=O)N/C=N/OCc1ccc(Cl)cc1Cl	-5	-8	-3	51*	-1
CCN1CCCc2cc(CN(CCN3CCOCC3)C(=S)Nc3ccc(OC)c(OC)c3)ccc21	-5	-8	15	-1	92*
O=C(NC(=S)NNC(=O)[C@H]1C[C@@H]1c1ccccc1)c1cccc(F)c1	0	21	9	7	98*
COc1cc(N/N=C(\C)c2ccc(N)cc2)nc(-c2ccccc2)n1	7	16	6	6	98*
Cc1ccc(NC(=O)C(C)OC(=O)/C=C/c2ccccc2)cc1 (configuration not stated)	5	13	-6	-2	-1
Cc1nn(CCc2n[nH]c(=S)n2C)c(C)c1Br	24	85*	8	-6	94*
Cc1ccc(S(=O)(=O)N2CCCC(C(=O)O)C2)s1 (configuration not stated)	-9	-4	10	0	87*
CCN(CC)C(=O)CSC1=C(C#N)C(c2cccs2)C=C(C)N1 (configuration not stated)	59	94*	18	1	-2
Cn1c(N)nc2nc[nH]c2c1=S	33	nt	nt	14	nt
O=C(CCc1c[nH]c2ccccc12)NCc1ccc2c(c1)OCO2	4	61*	0	6	-15
COc1ccccc1/C=c1\sc2nc(-c3ccccc3OC)nn2c1=O	13	87*	-7	10	-5
SMILES	PfG6PD inh	PHOSPHO1 inh	M18AAP inhibitor	Cardio protect	ALR H2O2 inh
NNC(=S)Nc1ccc(S(=O)(=O)N2CCCCC2)cc1	3	-55	12	3	5
NC(=S)N/N=C\c1ccccc1OCc1ccccc1	16	-16	-1	-2	4
c1ccc2c(-c3nnc(SCc4cn5ccccc5n4)o3)c[nH]c2c1	19	85*	4	1	34
CC(C)n1c(N2CCN(S(=O)(=O)c3cccc([N+](=O)[O-])c3)CC2)nc2ccccc21	-5	61*	2	2	-24
CN(Cc1ccccc1)C(=O)c1cccc(NC(=O)Cc2ccc(NC(=O)C3CCN(C(=O)C4CCC4)CC3)cc2)c1	10	nt	nt	-2	nt
Cc1ccccc1NC(=O)Nc1nc(C2CCC(=O)N2)cs1 (configuration not stated)	nt	nt	nt	-4	nt
CN(Cc1ccc(Cl)cc1)C(C(=O)NC1CCCCC1)c1ccnc2ccccc12 (configuration not stated)	nt	nt	nt	3	nt
CN(C)c1ccc(/C=N/NC(=O)c2ccnn2C)cc1	6	34	-10	-3	99*
COc1cc(-c2cnc3c(NC=O)cc(-c4cccc(C(=O)NCCN(C)C)c4)cn23)cc(OC)c1OC	nt	nt	nt	45	nt
